The values below come from publication PMC5540273 (PLoS ONE, 2017).

Among the test systems are EPHA7; EPHA8; EPHB1; EPHB2; EPHB3; EPHB4; EPHB6; ERBB2; ERBB3; ERBB4; ERN1; FER; FES.
Holding throughout (details): concentration: 1 μM,replicates: in singlicate; n = 1
The test system of a further test is T1, ERK1.
T1 construct: gene MAPK3

In the next test the test system is T2, ERK2.
T2 construct: gene MAPK1

For the next test, the system named is T3, ERK3.
T3 construct: gene MAPK6

The test system of another test is T4, ERK4.
T4 construct: gene MAPK4

The test system of a further test is T5, ERK5.
T5 construct: gene MAPK7

Another test deals with T6, ERK8.
T6 construct: gene MAPK15

The next test has as its system T7, FAK.
T7 construct: gene PTK2
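Note: KINOMEscan kinase panel screen.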

With `O=C(Nc1ccc(Oc2ccc3nc(NC(=O)C4CC4)cn3n2)c(F)c1)c1cccn(-c2ccccc2)c1=O`, the “%Inh” value in the test on EPHA7 was 0%; in the test with EPHA8, 79%; in the test on EPHB1, 39%; with EPHB2, 60%; in the test on EPHB3, 6%; with EPHB4 it was 35%. Besides, the “%Inh” value in the test with EPHB6 turned out to be 77%; in the test with ERBB2 it was 15%; in the test on ERBB3 it was 30%; in the test on ERBB4 it was 1%; in the test with ERK1, 0%; with ERK2 it was 10%. Also, the “%Inh” value in the test with ERK3 was determined as 0%; in the test on ERK4 it was 5%; in the test on ERK5, 21%; in the test with ERK8, 9%; in the test with ERN1, 0%; with FAK it was 13%. Also, the figures for the “%Inh” value in the test on FER and in the test with FES were 37% and 13%, respectively.

For the compound `CN(c1ccccc1CNc1nc(Nc2ccc3c(c2)CC(=O)N3)ncc1C(F)(F)F)S(C)(=O)=O`, the “%Inh” value with EPHA7 is reported as 61%; with EPHA8 it was 0%; in the test on EPHB1, 11%; in the test with EPHB2 it was 4%; in the test on EPHB3 it was 0%; in the test on EPHB4, 0%. In addition, the “%Inh” value came out at 38% in the test on EPHB6; 0% with ERBB2; 0% in the test with ERBB3; 0% in the test on ERBB4; 68% in the test with ERK1; 82% in the test with ERK2. The “%Inh” value in the test on ERK3 came to 0%; in the test on ERK4 it was 5%; with ERK5, 24%; with ERK8, 95.8%; in the test on ERN1, 0%; with FER it was 82%. The “%Inh” value in the test with FES came to 70%.

In the case of `O=C(Nc1cccc(Oc2ccc3nccn3n2)c1)Nc1cccc(C(F)(F)F)c1`, the “%Inh” value in the test on EPHA7 worked out at 0%; with EPHA8, 92.6%; in the test on EPHB1, 3%; in the test on EPHB2, 39%; with EPHB3, 11%; in the test on EPHB4, 16%. Also, the “%Inh” value in the test with EPHB6 was 40%; with ERBB2, 22%; in the test with ERBB3 it was 45%; with ERBB4 it was 0%; in the test on ERK1 it was 0%; in the test on ERK2, 0%. Further, the “%Inh” value is 0% in the test with ERK3; 1% in the test with ERK4; 2% with ERK5; 18% with ERK8; 6% in the test on ERN1; 2% in the test on FAK. The figures for the “%Inh” value with FER and in the test on FES were 0% and 2%, respectively.

As to `COc1cc2c(Nc3ccc(NC(=O)c4ccccc4)cc3)ncnc2cc1OCCCN1CCOCC1` [GSK301329], the “%Inh” value in the test on EPHA7 is 6%; in the test on EPHA8 it was 12%; in the test with EPHB1, 20%; with EPHB2, 0%; in the test with EPHB3, 5%; in the test on EPHB4 it was 2%. The “%Inh” value in the test with EPHB6 was determined as 79%; with ERBB2, 72%; in the test on ERBB3, 0%; in the test with ERBB4 it was 85%; in the test on ERK1, 4%; in the test with ERK2 it was 3%. The “%Inh” value stood at 0% in the test with ERK3; 0% with ERK4; 0% in the test with ERK5; 0% in the test on ERK8; 46% in the test on ERN1; 0% in the test on FAK. The “%Inh” value worked out at 4% in the test on FER and 0% with FES.

Take `Cc1n[nH]c2cc(Nc3ccnc(Nc4cccc(CN5CCOCC5)c4)n3)ccc12` [GW682569]: the “%Inh” value with EPHA7 was 0%; with EPHA8, 9%; in the test on EPHB1 it was 19%; in the test with EPHB2 it was 13%; in the test with EPHB3 it was 12%; with EPHB4, 11%. In addition, the “%Inh” value in the test on EPHB6 turned out to be 87%; in the test with ERBB2, 27%; in the test on ERBB3 it was 12%; in the test with ERBB4, 43%; in the test on ERK1 it was 0%; with ERK2, 0%. Moreover, the “%Inh” value with ERK3 turned out to be 0%; with ERK4 it was 22%; with ERK5, 7%; in the test on ERK8 it was 0%; with ERN1, 24%; in the test with FAK, 0%. Besides, the “%Inh” value in the test on FER worked out at 8%; in the test on FES it was 0%.

As to `CCNCC(Cc1ccccc1)NC(=O)c1cc(Br)c(-c2ccnc3[nH]ccc23)s1.Cl.Cl` (centres unmarked) [GSK1383280], the “%Inh” value in the test with EPHA7 is listed as 9%; in the test on EPHA8, 26%; in the test on EPHB1, 7%; in the test on EPHB2, 0%; in the test on EPHB3 it was 17%; in the test on EPHB4, 0%. The “%Inh” value in the test with EPHB6 worked out at 0%; with ERBB2 it was 3%; in the test with ERBB3, 0%; with ERBB4, 22%; with ERK1 it was 19%; with ERK2, 0%. For the same compound, the “%Inh” value in the test with ERK3 is reported as 4%; in the test with ERK4, 32%; in the test on ERK5, 0%; with ERK8 it was 3%; in the test on ERN1, 12%; in the test on FAK, 2%. The “%Inh” value in the test on FER and in the test on FES was 0% throughout.

Turning to `COC(=O)c1cccc(NC(=O)NC2CCN(c3ccnc(NCc4ccc(F)cc4)n3)CC2)c1` [GSK1379860], the “%Inh” value with EPHA7 is reported as 18%; in the test with EPHA8, 19%; in the test with EPHB1, 14%; with EPHB2, 0%; in the test on EPHB3 it was 11%; in the test on EPHB4, 4%. Besides, the “%Inh” value is 0% with EPHB6; 21% in the test with ERBB2; 8% in the test with ERBB3; 6% with ERBB4; 0% with ERK1; 14% with ERK2. The “%Inh” value in the test on ERK3 came to 14%; with ERK4 it was 0%; in the test with ERK5, 22%; in the test on ERK8, 35%; in the test on ERN1 it was 0%; in the test with FAK it was 0%. For the same compound, the “%Inh” value in the test with FER stood at 10%; in the test on FES it was 1%.

For `Cn1ccc2ncnc(Oc3ccc(NC(=O)Nc4cncc(C(F)(F)F)c4)c(Cl)c3)c21`, the “%Inh” value in the test with EPHA7 is given as 74%; in the test on EPHA8, 95.4%; with EPHB1 it was 45%; in the test on EPHB2, 82%; in the test with EPHB3, 37%; in the test on EPHB4, 35%. For the same compound, the “%Inh” value was 66% in the test with EPHB6; 24% in the test with ERBB2; 0% with ERBB3; 2% with ERBB4; 0% in the test on ERK1; 0% in the test with ERK2. Further, the “%Inh” value with ERK3, in the test with ERK4, in the test with ERK5, in the test on ERK8, in the test on ERN1 and with FAK was 0% each time. For the same compound, the “%Inh” value in the test on FER and in the test with FES was 0% throughout.

For the compound `C[C@@H]1CCN(C(=O)N2CCCC2)C[C@@H]1N(C)c1ncnc2[nH]ccc12`, the “%Inh” value with EPHA7 stood at 0%; with EPHA8, 0%; with EPHB1 it was 0%; in the test with EPHB2, 5%; in the test on EPHB3 it was 26%; in the test with EPHB4, 0%. Also, the “%Inh” value in the test on EPHB6 is given as 34%; in the test with ERBB2, 10%; in the test on ERBB3 it was 0%; with ERBB4 it was 7%; in the test with ERK1 it was 0%; in the test with ERK2, 14%. Also, the “%Inh” value in the test on ERK3 was determined as 0%; with ERK4 it was 10%; with ERK5 it was 0%; in the test on ERK8, 34%; with ERN1, 3%; in the test on FAK it was 97.3%. Also, the “%Inh” value came to 36% in the test with FER and 34% in the test on FES.
